# Legend:
# Assay in all cases: PBM binding z-score (relative to random genomic background probes); higher = stronger binding; sequences stand for … in GC…GCGATTGACAGCGTAGAATGAAGG
# [1] = test system: RARb homodimer (NR concentration 270 nM)
# Summary of the method: (§1)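 Each nuclear receptor dimer, without ligand, was incubated for 1 h on custom Agilent 4×180K protein-binding microarrays. Binding was detected with antibodies against each partner (one per run), and scanned fluorescence was regression-normalized. The binding z-scores are referenced to random human genomic background probes.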
# [2] = test system: RARg:RXRa (NR concentration 270 nM, RXRa partner concentration 90 nM)
# Summary of the method: as §1
# [3] = test system: RARg homodimer (NR concentration 270 nM)
# Summary of the method: as §1
# [4] = test system: RXRa DBDmut IVT, anti-RXR (DBD mutation: RXRa K156A/R161A, NR concentration 90 nM)
# Summary of the method: as §1
# [5] = test system: RXRa homodimer (NR concentration 180 nM)
# Summary of the method: as §1
# [6] = test system: THRa:RXRa (NR concentration 90 nM, RXRa partner concentration 90 nM)
# Summary of the method: as §1
# [7] = test system: THRa homodimer (NR concentration 90 nM)
# Summary of the method: as §1
# [8] = test system: VDR homodimer (NR concentration 270 nM)
# Summary of the method: as §1
Sequence,PBM binding z-score [1],PBM binding z-score [2],PBM binding z-score [3],PBM binding z-score [4],PBM binding z-score [5],PBM binding z-score [6],PBM binding z-score [7],PBM binding z-score [8]
TCTTGTACATCAATAGAGGTTAAGAAAGTGCGCT,1.31,0.893,0.714,1.08,1.46,1.52,-0.338,-0.116
AGTTACGGGTCAACGAGGTTATAGCACGCGTATA,3.88,5.45,5.57,2.14,6.14,3.97,1.18,3.49
GATACAGGGCCAGCTAGAGGCCAGAGTATGGAAA,0.561,0.806,0.594,-1.03,-0.349,-0.394,-0.861,-0.246
GGAACGAGGGCATTCGAGTTGATTGCATGGCGAT,0.671,1.07,1.15,3.28,0.842,3.52,-0.335,3.28
TCTAGCAGGCAAGAGGGTCACTCAAGAGGTACGG,2.42,2.15,1.93,-0.113,2.5,1.47,-0.453,0.595
TCATACAGGTAAAGGTGAAAGTCGAACGATATGA,1.73,1.78,1.69,1.17,2.23,1.46,0.0499,0.141
CAAACTAGGTCAAGGTGAAAGTCGGTTTGTGCCA,3.45,3.81,4.95,1.61,2.82,3.49,2.52,0.978
ACTTACGGGTCAACGAGGTTATAGCACGCGTATA,3.53,5.57,5.3,2.71,6.39,4.01,1.25,3.96
GTACCAAGGTGAATAGGTCGTAGATGAGTAGGCG,1.92,2.94,1.61,-0.478,2.18,1.83,0.42,0.204

# — the supplement of paper PMC6555819
